Source: PubChem BioAssay (National Center for Advancing Translational Sciences (NCATS))
PK Bst – pyruvate kinase (B. stearothermophilus) modulation; 1.2% of 51,000 active; AID 361; Potency, µM; purified pyruvate kinase, luminescence ATP production; ribose 5-phosphate activator present at AC10; in the data active means potency below about 11 µM; inconclusive means mostly about 12 µM to 25 µM;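 the screen sought inhibitors and activators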
ERK AVP inh – inhibitors of vasopressin-stimulated ERK signaling pathway; HEK293-V1b, vasopressin-stimulated pERK AlphaScreen; Potency, µM (top dose mostly 57.5 µM), usual class: inhibitors; 0.99% of 72,000 active; further: nearly all actives have a fitted effect of over 55% in size
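Overnight-seeded V1b-HEK293 cells in 1% FBS got compound, then vasopressin (25 nM final, 5 min, 37C), then lysis buffer. AlphaScreen detection of phospho-ERK; activity normalized to basal and full-stimulation controls.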
Tau fil binding – tau filament binding; P10636; recombinant tau filaments, thioflavin S fluorescence, 15 h; filaments grown with octadecylsulfate alongside compound; Potency, µM (doses to about 57.1 µM); 2% of 71,000 active;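 further: actives lower thioflavin S fluorescence by blocking filaments or displacing dye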
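Thioflavine S fluorescence (ex 450, em 510 nm) reports filaments formed from 1 uM human tau plus 30 uM ODS over 15 h at 37 C (10 mM HEPES pH 7.4, 100 mM NaCl, 5 mM DTT); compounds displacing dye or blocking filaments lower signal.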
FLuc inh – firefly luciferase inhibition. purified firefly luciferase, luminescence, 8 min. P08659. Potency, µM (titrated, usually from 57.1 µM), actives largely listed as inhibitors. 2.2% of 72,000 active; further: nearly all actives have a fitted effect of over 40% in size
Target sequence (P08659 whole entry, looked up): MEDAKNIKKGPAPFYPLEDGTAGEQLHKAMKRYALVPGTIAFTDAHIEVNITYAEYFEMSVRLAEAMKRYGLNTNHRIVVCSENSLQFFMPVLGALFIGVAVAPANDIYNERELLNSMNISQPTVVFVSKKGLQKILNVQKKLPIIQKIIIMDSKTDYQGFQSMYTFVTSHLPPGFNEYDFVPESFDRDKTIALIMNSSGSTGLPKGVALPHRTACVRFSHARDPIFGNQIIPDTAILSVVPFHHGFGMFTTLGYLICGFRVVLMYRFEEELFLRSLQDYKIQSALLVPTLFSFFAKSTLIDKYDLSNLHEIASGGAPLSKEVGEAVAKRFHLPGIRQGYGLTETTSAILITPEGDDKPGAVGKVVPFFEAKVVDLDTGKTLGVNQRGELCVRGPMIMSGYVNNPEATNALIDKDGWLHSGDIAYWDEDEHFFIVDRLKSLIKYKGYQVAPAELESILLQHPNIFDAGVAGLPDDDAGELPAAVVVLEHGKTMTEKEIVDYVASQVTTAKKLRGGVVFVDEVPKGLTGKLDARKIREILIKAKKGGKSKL
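Substrate buffer containing 10 uM ATP (pH 7.2 imidazole, Mg2+, KCl, detergent, BSA) is dispensed, compound pinned in, then luciferase/luciferin detector mix added. After 8 min at ambient temperature, light output is measured.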
HEK293 cAMP cs – counter-screen for TSHR agonists: cAMP increase in parental HEK293. parental HEK293 CNG cAMP sensor, membrane potential fluorescence. Potency, µM (top dose mostly 57.1 µM), usual class: activators. 2.5% of 73,000 active; further: nearly all actives have a fitted effect of over 55% in size
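Counterscreen for endogenous-receptor signalling: CNG-channel HEK 293 cells report cAMP rise by membrane depolarization. After 60 min dye equilibration with 100 uM RO 20-1724, compounds incubated 30 min before bottom-read fluorescence at 590 nm.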
TSHR ag – agonists of human thyroid stimulating hormone receptor. Potency, µM (series often up to 57.1 µM), actives largely listed as activators. P16473. AID 926. HEK293-CNG-TSHR cells (CNG channel as cAMP sensor), membrane potential dye, cAMP. 0.48% of 73,000 active; active means well fitted activation curve with a large enough effect in the main read-out, with a control signal flat, not every such curve was filed as active; inconclusive means small, poorly fitted or top-dose-only effect, or a change in a side signal; inactive means no such curve, though single readings can be large or run the other way; reference of the percent scale not stated here;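 further: the control signal comes from parental cells without the receptor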
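HEK 293 cells stably expressing TSHR and a cAMP-gated CNG channel; parental CNG-only cells as counterscreen. Cells preloaded 60 min with membrane potential dye plus 100 uM RO 20-1724, then compound 30 min; fluorescence read at 590 nm.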
HEK293 cAMP cnt – TSHR-independent cAMP elevation, counter-screen; 150 tested, under 10 active; parental HEK293 CNG biosensor, cAMP membrane potential fluorescence; AID 953; shares compounds with TSHR ag; activity change, negative = inhibition, % at 32.9 µM
A number is an active result; n = inactive; u = inconclusive; x = not tested or not shown; [ ] = another dose, or the depositor's remark. Shown are actives, neighbours in structure and some others; about 7.2% of the full set was active somewhere. Unless noted, the call rests on the fitted dose curve; in most records, active means well fitted curve in the direction sought with a large enough effect; inconclusive means small, poorly fitted or top-dose-only effect, or another doubt; inactive means no such curve, though single readings can be large; an effect the other way counts as inactive or inconclusive.

SMILES	PK Bst	ERK AVP inh	Tau fil binding	FLuc inh	HEK293 cAMP cs	TSHR ag	others
CC[C@H](CO)NC(=O)[C@H]1C=C2c3cccc4[nH]cc(c34)C[C@H]2N(C)C1	x	x	n	n[11.4 µM]	n	n
CN1[C@@H]2CC[C@H]1CC(O[C@@H](c1ccccc1)c1ccccc1N)C2 (some centres undefined)	x	n	n	n	n	n
CNc1ccc2oc(C[C@H]3O[C@]4(CC[C@H]3C)O[C@H]([C@H](C)C(=O)c3ccc[nH]3)[C@H](C)C[C@H]4C)nc2c1C(=O)O	x	5.01µM	39.8µM	n	n	n
CN(C)c1ccc(CN2CC=C(c3ccc(F)cc3)CC2)cc1	x	u	n	n	n	n	HEK293 cAMP cnt=n
O=c1[nH]c(=O)n(Cc2ccco2)c(O)c1C=NC1CC1	n	n	n	n	n	x	HEK293 cAMP cnt=n
CCC(COC(=O)c1cc(OC)c(OC)c(OC)c1)(c1ccccc1)N(C)C (centres undefined)	n	31.6µM	x	n	x	x
N#CC(Cl)Cl	x	n	n	x	n	n
CC1(C)CN=C(Nc2nc3ccccc3s2)S1	x	n	n	15.8µM	n	x
CN1[C@@H]2CC[C@H]1CC(OC(c1ccc(F)cc1)c1ccc(F)cc1)C2 (some centres undefined)	x	n	u	n	31.6µM	u
Cc1c(C(=O)c2cccc3ccccc23)c2cccc3c2n1[C@H](CN1CCOCC1)CO3	x	n	n	n	n	x
CCCn1c(C)c(C(=O)c2cccc3ccccc23)c2ccccc21	x	n	u	n	12.6µM	u
S=C=Nc1cccc2ccccc12	x	n	n	x	n	n
NC[C@@H](O)CSP(=O)(O)O	x	n[11.5 µM]	n[11.4 µM]	n[11.4 µM]	n[11.4 µM]	n[11.4 µM]
CN(C)c1ccc(Cc2ccc(N(C)C)cc2)cc1	x	u	n	x	n	u
COc1cccc(N2CCN(Cc3cccc(Cl)c3)CC2)c1	x	n	u	n	n	25.1µM
CCC1C(=O)OCC1Cc1cncn1C (centres undefined)	x	n	39.8µM	n	n	n
C[C@@]12Cc3cnc(-c4ccccc4)nc3C[C@@H]1CC[C@@H]1[C@H]3CC[C@@](C)(O)[C@]3(C)CC[C@@H]12	x	n[11.5 µM]	n[11.4 µM]	n[11.4 µM]	n[11.4 µM]	n[11.4 µM]
